Data from the supplement of paper PMC10515830.
Counter-ions that a name gives are not always drawn.

Assays:
Conditions in all cases: 10 µM; exposure time 6 h
[1] = system: Danio rerio larvae (5 dpf); experiment: difference in excitability vs DMSO (percentage points); higher = more excitable than DMSO
Procedure, shortened: (§1)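 In 96-well plates, 48 wild-type zebrafish larvae aged 5 dpf per compound received 100 µL egg water with library compound at 10 µM final for 6 h. Three hours into this, a 3-h programme of moving lines and 100 ms, 400Hz tones ran at 28.5 ℃ while plates were photographed every 6 s. Z-LaP Tracker scored the behaviours, and each is given as the compound mean minus the vehicle control mean in percentage points.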

[2] = system: Danio rerio larvae (5 dpf); experiment: difference in startle response vs DMSO (percentage points); higher = stronger startle than DMSO
Procedure, shortened: as §1

[3] = system: Danio rerio larvae (5 dpf); experiment: difference in activity during first hour vs DMSO (percentage points); higher = more activity than DMSO
Procedure, shortened: as §1

[4] = system: Danio rerio larvae (5 dpf); experiment: difference in habituation to acoustic stimuli vs DMSO (percentage points); higher = more habituation than DMSO
Procedure, shortened: as §1

[5] = system: Danio rerio larvae (5 dpf); experiment: difference in combined optomotor response to red, green and blue moving lines vs DMSO (percentage points); higher = stronger optomotor response than DMSO
Procedure, shortened: as §1

| Compound | difference in excitability [1] | difference in startle response [2] | difference in activity during first hour [3] | difference in habituation to acoustic stimuli [4] | difference [5] |
| --- | --- | --- | --- | --- | --- |
| COc1cc([C@@H]2c3cc4c(cc3[C@@H](O[C@@H]3O[C@@H]5CO[C@@H](C)O[C@H]5[C@H](O)[C@H]3O)[C@H]3COC(=O)[C@H]23)OCO4)cc(OC)c1O [Etoposide] | -3.42 | 2.1 | -5.75 | 2.55 | -5.33 |
| C[C@]12CC[C@@H]3c4ccc(O)cc4C[C@@H](CCCCCCCCC[S+]([O-])CCCC(F)(F)C(F)(F)F)[C@H]3[C@@H]1CC[C@@H]2O (stereo not given in full) [Fulvestrant] | 1.25 | 0.684 | -0.447 | 1.81 | 1.43 |
| Nc1ccn(C[C@@H](CO)OCP(=O)(O)O)c(=O)n1 [Cidofovir] | -2.11 | -1.31 | -7.68 | -3.35 | -5.67 |
| COCC1=C(C(=O)O)N2C(=O)[C@@H](NC(=O)/C(=N\OC)c3csc(N)n3)[C@H]2SC1 [Cefpodoxime] | 0.712 | 1.11 | -0.401 | -0.554 | 7.24 |
| CNNCc1ccc(C(=O)NC(C)C)cc1 [Procarbazine (hydrochloride)] | 0.724 | -0.558 | 6.39 | -5.35 | 4.87 |
| CNC(=O)c1ccc(N2C(=S)N(c3cnc(C#N)c(C(F)(F)F)c3)C(=O)C23CCC3)cc1F | -1.56 | -1.13 | 6.27 | 0.499 | 11.9 |
| C[N+]1(C)CCC(OC(=O)C(O)(c2ccccc2)C2CCCC2)C1 (stereo not given) [Glycopyrrolate] | -0.597 | -8.53 | 7.84 | -7.11 | -2.89 |
| CCN(CC)C(=O)[C@@]1(c2ccccc2)C[C@H]1CN [Levomilnacipran (hydrochloride)] | 9.82 | 0.949 | -23 | -1.84 | -14.2 |
| CC(C)OC(=O)OCOP(=O)(CO[C@H](C)Cn1cnc2c(N)ncnc21)OCOC(=O)OC(C)C [Tenofovir Disoproxil (fumarate)] | 9.75 | 2.55 | 6.31 | 0.343 | 8.11 |
| CC1=NN(c2ccc(C)c(C)c2)C(=O)/C1=N\Nc1cccc(-c2cccc(C(=O)O)c2)c1O [Eltrombopag] | 19.6 | -0.303 | 17.7 | 1.01 | -0.694 |
| CC/C(=C(\c1ccccc1)c1ccc(OCCN(C)C)cc1)c1ccccc1 [Tamoxifen (citrate)] | -1.02 | -2.65 | 14.8 | -2.18 | -15.8 |
| Cc1cc2c(s1)Nc1ccccc1N=C2N1CCN(C)CC1 [Olanzapine] | 26.1 | -4.9 | 8.52 | -8.45 | 4.38 |
| CN(C)CCC(c1ccc(Cl)cc1)c1ccccn1 (stereo not given) [Chlorpheniramine (maleate)] | 1.12 | -4.13 | -11.1 | -6.14 | -4.02 |
| CCCS(=O)(=O)Nc1ccc(F)c(C(=O)c2c[nH]c3ncc(-c4ccc(Cl)cc4)cc23)c1F | -2.43 | -1.48 | -5.03 | 2.88 | -0.602 |
| CN(C)CC(c1ccc(O)cc1)C1(O)CCCCC1 (racemic) [(±)-O-Desmethyl Venlafaxine] | 18.2 | -5.6 | -19.3 | -8.93 | -5.4 |
| Nc1ccn([C@@H]2O[C@H](CO)[C@@H](O)[C@@H]2O)c(=O)n1 [Cytarabine] | 1.17 | -0.992 | -3.96 | -4.77 | 3.66 |
| CCC1(C)CC(=O)NC1=O (stereo not given) [Ethosuximide] | 2.89 | 4.52 | -3.89 | 4.09 | 0.956 |
| Clc1ccc(C(c2ccccc2Cl)C(Cl)Cl)cc1 (stereo not given) [Mitotane] | 5.19 | -9.33 | 60.8 | -11.8 | -15.4 |
| Cc1c2oc3c(C)ccc(C(=O)N[C@@H]4C(=O)N[C@H](C(C)C)C(=O)N5CCC[C@H]5C(=O)N(C)CC(=O)N(C)[C@@H](C(C)C)C(=O)O[C@@H]4C)c3nc-2c(C(=O)N[C@@H]2C(=O)N[C@H](C(C)C)C(=O)N3CCC[C@H]3C(=O)N(C)CC(=O)N(C)[C@@H](C(C)C)C(=O)O[C@@H]2C)c(N)c1=O [Actinomycin D] | 5.1 | -6.8 | 6.02 | 4.18 | -0.162 |
| C=C[C@]1(C)C[C@@H](OC(=O)CS[C@@H]2C[C@H]3CC[C@@H](C2)N3C)[C@]2(C)[C@H](C)CC[C@]3(CCC(=O)[C@H]32)[C@@H](C)[C@@H]1O [Retapamulin] | 25.1 | 5.21 | -2.58 | 1.86 | 5.67 |
| COC(=O)N[C@H](C(=O)N[C@@H](Cc1ccccc1)[C@@H](O)CN(Cc1ccc(-c2ccccn2)cc1)NC(=O)[C@@H](NC(=O)OC)C(C)(C)C)C(C)(C)C [Atazanavir] | -0.672 | -1.55 | -1.56 | -0.953 | 2.7 |
| Clc1ccc2c(c1)CCc1cccnc1C2=C1CCNCC1 [Desloratadine] | 10.4 | 3.48 | 2.87 | -2.42 | 1.86 |
| CCCCCCOC(=O)NC(=N)c1ccc(NCc2nc3cc(C(=O)N(CCC(=O)OCC)c4ccccn4)ccc3n2C)cc1 [Dabigatran etexilate] | 7.34 | 2.07 | -7.27 | 0.895 | 2.07 |

| Compound | difference in excitability [1] | difference in startle response [2] | difference in activity during first hour [3] | difference in habituation to acoustic stimuli [4] | difference [5] |
| --- | --- | --- | --- | --- | --- |
| Cc1nc2n(c(=O)c1CCN1CCC(c3noc4cc(F)ccc34)CC1)CCCC2O (stereo not given) [Paliperidone] | 15.4 | 0.117 | 18.6 | 0.732 | 5.58 |
| CC(=O)N1CCN(c2ccc(OCC3COC(Cn4ccnc4)(c4ccc(Cl)cc4Cl)O3)cc2)CC1 (stereo not given) [Ketoconazole] | 8 | 3.5 | -5.85 | -0.327 | 5.96 |
| CCN(CC)C(=O)/C(C#N)=C/c1cc(O)c(O)c([N+](=O)[O-])c1 [Entacapone] | 5.12 | -3.47 | 4.7 | 3.38 | 3.62 |
| Nc1ccn([C@@H]2O[C@H](CO)[C@@H](O)C2(F)F)c(=O)n1 [Gemcitabine] | -0.256 | -0.373 | -2.75 | -1.87 | 2.24 |
| CCOC(=O)[C@H](CCc1ccccc1)N[C@@H](C)C(=O)N1Cc2cc(OC)c(OC)cc2C[C@H]1C(=O)O [Moexipril (hydrochloride)] | 11.9 | -4.62 | 7.71 | 2.63 | -1.21 |
| C[C@]12C=CC(=O)C=C1CC[C@@H]1[C@@H]2[C@@H](O)C[C@@]2(C)[C@H]1CC[C@]2(O)C(=O)CO [Prednisolone] | 1.41 | 3.42 | 13.7 | 0.15 | 7.45 |
| Cc1ccc(C(=O)c2ccc(CC(=O)O)n2C)cc1 [Tolmetin (sodium salt hydrate)] | -2.25 | 2.51 | 13.8 | 1.94 | 7.94 |
| COc1cc2c(cc1OC)CC(=O)N(CCCN(C)C[C@H]1Cc3cc(OC)c(OC)cc31)CC2 [Ivabradine (hydrochloride)] | 8.58 | 0.00664 | 14.5 | -0.807 | 9.1 |
| Cc1ccc(NC(=O)c2ccc(CN3CCN(C)CC3)cc2)cc1Nc1nccc(-c2cccnc2)n1 [Imatinib (mesylate)] | 13.1 | 1.01 | -9.06 | 5.17 | -1.23 |
| CC1Cc2ccccc2N1NC(=O)c1ccc(Cl)c(S(N)(=O)=O)c1 (stereo not given) [Indapamide] | 4.58 | 1.23 | 7.09 | -1.64 | 1.06 |
| O=C(O)c1cc(-c2ccc(F)cc2F)ccc1O [Diflunisal] | 1.22 | 5.89 | 15.2 | -3.92 | 6.8 |
| Nc1nc(N)c2nc(-c3ccccc3)c(N)nc2n1 [Triamterene] | -0.938 | 5.79 | 11.3 | -2.13 | 6.72 |
| CN(C)[C@@H]1C(O)=C(C(N)=O)C(=O)[C@@]2(O)C(O)=C3C(=O)c4c(O)cccc4[C@@](C)(O)[C@H]3C[C@@H]12 [Tetracycline (hydrochloride)] | 5.28 | 1.04 | 2.06 | -0.0493 | -5.79 |
| CO[C@H]1C(=O)[C@]2(C)[C@@H](OC)C[C@H]3OC[C@@]3(OC(C)=O)[C@H]2[C@H](OC(=O)c2ccccc2)[C@]2(O)C[C@H](OC(=O)[C@H](O)[C@@H](NC(=O)OC(C)(C)C)c3ccccc3)C(C)=C1C2(C)C [Cabazitaxel] | 6.19 | 4.59 | 13.7 | 3.39 | 2.83 |
| CCOC(=O)[C@H](CCc1ccccc1)N[C@@H](C)C(=O)N1[C@H](C(=O)O)C[C@H]2CCCC[C@@H]21 [Trandolapril] | -2.52 | -0.34 | 2.67 | -0.88 | 6.04 |
| C#CCN[C@@H]1CCc2ccccc21 [Rasagiline] | 3.5 | 1.96 | 10.2 | 4.46 | 6.27 |
| C[C@@H](NCCCc1cccc(C(F)(F)F)c1)c1cccc2ccccc12 [Cinacalcet (hydrochloride)] | -1.68 | 0.605 | 10.2 | -9.83 | -16.5 |
| CN1CCC[C@H]1c1cccnc1 (racemic) [(±)-Nicotine] | 9.04 | -8.45 | 50 | -10.6 | -14.9 |
| C[C@H](Cn1cnc2c(N)ncnc21)OCP(=O)(O)O [Tenofovir] | -6.21 | 0.269 | 0.971 | -2.1 | 5.37 |
| N[C@@H](CC(=O)N1CCn2c(nnc2C(F)(F)F)C1)Cc1cc(F)c(F)cc1F [(-)-Sitagliptin (phosphate)] | 10.7 | -0.289 | -10.7 | -3.48 | -5.35 |
| Cc1ccc(C(=O)Nc2ccc(CN3CCN(C)CC3)c(C(F)(F)F)c2)cc1C#Cc1cnc2cccnn12 [Ponatinib] | 7.08 | -6.04 | -11 | -7.62 | -12.5 |
| CN(C)C/C=C/C(=O)Nc1cc2c(Nc3ccc(F)c(Cl)c3)ncnc2cc1O[C@H]1CCOC1 [Afatinib (maleate)] | 20.1 | -1.05 | -11.3 | 5.63 | 8.09 |
| Oc1ccc(C2CNCCc3c2cc(O)c(O)c3Cl)cc1 (stereo not given) [Fenoldopam (mesylate)] | 9.9 | -2.3 | 4.74 | -1.52 | -1.12 |
